Results on 40 compounds are retold here after PubChem BioAssay (Tox21).

Records with an inconclusive call do not appear. Values without a mark were called inactive. The source made the active and inactive calls. Calls come from the whole dose curve; as a rule, active = well fitted cell-killing curve with a large enough effect in the repeat runs; inconclusive = weak or mixed curves, or effect the other way; inactive = flat fitted curve, though single readings scatter.
% is set by controls: 0 for no effect and ±100 for the full control effect.

The nature of the test: qHTS assay to identify small molecule antagonists of the retinoid acid receptor (RAR) signaling pathway - cell viability counter screen (AID 1159551). Note: nearly all actives have a fitted effect of over 35% in size. Particulars: C3RL4 cells viability, ATP luminescence (CellTiter-Glo), 6 h; series mostly up to 92.4 µM. From the text: U.S. Tox21 Program National Center for Advancing Translational Sciences [NCATS] NIH Chemical Genomics Center [NCGC] U.S. Environmental Protection Agency [EPA] National Institutes of Environmental Health Sciences [NIEHS] National Toxicology Program [NTP] U.S. Food and Drug Administration [FDA] Tox21 Assay Overview: All-trans Retinoic acid (atRA) is the potent natural metabolite of retinol and plays an important role in normal embryonic development and maintenance of cellular phenotype in adult animals. atRA is the activating ligand for the retinoic acid receptors (RARs) which form heterodimers with retinoid X receptors (RXRs) on the retinoic acid response element (RARE). Through activation of the RAR/RXRs nuclear receptors, atRA regulates the transcription of a large number of protein-coding genes and regulatory RNAs. Intracellular levels of atRA are controlled by the retinol signaling pathway (RSP) that regulates the biosynthesis and catabolism of atRA to maintain physiological levels. Chemicals that interfere with the RSP can cause abnormal intracellular levels of atRA and therefore are potential developmental toxicants. To assess compounds for the potential adverse effect on embryonic development through interfering with retinol signaling, a cell-based RARE luciferase reporter gene assay was used. C3RL4 cell line (OARSA/CFSAN/FDA, Laurel, MD) was used to screen Tox21 10K compound library for identifying inhibitors of the RSP. Also cytotoxicity was assessed by determining the viability of cells based on the quantitation of ATP.
Tox21 Assay Protocol Summary: C3RL4 cells were seeded at 1,000/well in 4 uL of assay medium into white solid 1,536-well tissue culture plates (Greiner Bio-One North America Inc. Monroe, NC) using a Multidrop Combi (Thermo Scientific, Waltham, MA) dispenser. After incubation at 37 C and 5% CO2 for an overnight, 23 nL of compounds dissolved in DMSO, positive control or DMSO only were transferred by a Pintool station (Kalypsys, San Diego, CA). One ul of 1 uM (final concentration) of Retinol was added right after the compound addition by using a Flying Reagent Dispenser (FRD) (Aurora Discovery, San Diego, CA). After 6 hr incubation at 37 C and 5% CO2, 5 uL of CellTiter-Glo reagent (Promega Corporation, Madison, WI) was added to each assay plate using an FRD. Luminescence was quantified on a ViewLux plate reader (PerkinElmer, Waltham, MA) after 30 min incubation at room temperature.
(In general: In qHTS, concentration-response curves come from the screen itself.)
Turning to `COc1cc(C=O)ccc1OC(=O)C(C)C`, the compound was classed as inactive. Still for that read-out and setting: the same measure for `CCCCCCCCCOCC1CO1` (stereo not given): “inactive”; for `O=C(O)c1ccc(OCCN2CCCCC2)cc1`: “inactive”. `NC(=O)NNC(N)=O`: the result was inactive. On the same count and under the same terms, the entry for `O=C(c1ccc2c(c1)C(=O)OC2=O)c1ccc2c(c1)C(=O)OC2=O` is “inactive”; for `C=C(C)C(=O)OC1CC(C)CC(C)(C)C1` (stereo not given) it is “inactive”. On the same count and under the same terms, the same measure for `OC(CCN1CCCCC1)(c1ccccc1)c1ccccc1`: “inactive”; for `CN(C)CCCNCCC#N`: “inactive”; for `COCCOCCOCCOC`: “inactive”. Still for that read-out and setting: the same measure for `CO[Si](CCCCl)(OC)OC`: “inactive”; for `NS(=O)(=O)c1cc2c(cc1Cl)NC(CC1CCCC1)NS2(=O)=O` (stereo not given): “inactive”; for `CCCCCCCCCCCCCCCCCCN(C)C`: “inactive”. As for `CCCCCCCCCCCCC`, the outcome was inactive. On the same count and under the same terms, the entry for `CCOC(=O)CCc1ccccc1` is “inactive”; for `CCOC(=O)CC(CC(=O)OCC)(OC(C)=O)C(=O)OCC` it is “inactive”; for `O=C(O)c1ccccc1C(=O)Nc1ccc(S(=O)(=O)Nc2nccs2)cc1` it is “inactive”.

As to `COC(/C=C(\C)CCC=C(C)C)OC`, the compound was called inactive. The same measure, in the same setting: the same measure for `NC(=O)NC(=O)Cc1ccccc1`: “inactive”; for `F[Si-2](F)(F)(F)(F)F`: “inactive”. Same read-out and setting: the entry for `C=CCOc1c(Br)cc(C(C)(C)c2cc(Br)c(OCC=C)c(Br)c2)cc1Br` is “inactive”. For the compound `BrC/C=C/CBr`, the activity change, negative = cytotoxicity was 3.13% [at 19 µM]. In the case of `C=CC(C)(O)CC/C=C(\C)CC` (stereo not given), the call was inactive. Still for that read-out and setting: the same measure for `CC(C)COC(=O)COc1ccc(Cl)cc1Cl`: “inactive”; for `Nc1nc(=O)n([C@@H]2O[C@H](CO)[C@@H](O)[C@@H]2F)cc1I`: “inactive”; for `O=CN1CCOCC1`: “inactive”. On the same count and under the same terms, the entry for `Nc1ccnc(=O)[nH]1` is “inactive”; for `CCNC(=O)/C=C/c1cccc(Br)c1` it is “inactive”; for `CC(=O)OC(C)c1ccccc1` (stereo not given) it is “inactive”. On the same count and under the same terms, the same measure for `CC1CCC(C(C)(C)S)C(=O)C1` (stereo not given): “inactive”. Consider `Nc1cc(Cl)cc(S(=O)(=O)O)c1O`, for which the call was inactive.

On to `C=C[Si](C)(C)O[Si](C)(C)C=C`, for which the compound was called inactive. Same read-out and setting: the entry for `O=C1c2ccccc2-c2ccccc21` is “inactive”; for `NCCc1ccn[nH]1` it is “inactive”; for `NS(=O)(=O)c1cc2c(cc1Cl)NC(C(Cl)Cl)NS2(=O)=O` (stereo not given) it is “inactive”. Still for that read-out and setting: the entry for `Cc1ccccc1C` is “inactive”; for `SCCSCCS` it is “inactive”; for `CCN(CC)C(=O)C1CN2CCc3cc(OC)c(OC)cc3C2CC1OC(C)=O` (stereo not given) it is “inactive”.

Take `Nc1ccc(/C=C/c2ccc(N)cc2S(=O)(=O)O)c(S(=O)(=O)O)c1`: the activity change, negative = cytotoxicity is 2.39% [at 0.349 µM]. Consider `CCCCC(C)C(=O)O` (stereo not given), for which the result was inactive. Still for that read-out and setting: the same measure for `C[N+](C)(C)CC(O)CCl` (stereo not given): “inactive”.
